# RORg inh = inhibitors of mouse ROR gamma transcriptional activity; Potency, µM (doses to about 53.6 µM), for inactives: at the top dose activity change, negative = inhibition, most hits filed as inhibitors; AID 2551; Drosophila S2 Gal4-RORgamma UAS-luciferase reporter, 20 h; 310,000 tested, 5.4% active; P51450; also: potency is read from the fitted curve at half-maximal effect; nearly all actives have a fitted effect of over 60% in size
#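 Using a luciferase readout, inhibitors were identified by reduced reporter activity in Drosophila cells coexpressing a copper-inducible Gal4–ROR gamma fusion and UAS-driven Photinus luciferase, incubated 20 hr after 700 uM copper sulfate.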
# rTrxR1 inhibitor = inhibitors of rat thioredoxin reductase 1 | 390,000 tested, 1% active | O89049 | Potency, µM (top dose mostly 114 µM), for inactives: at the top dose activity change, negative = inhibition, usual class: inhibitors | recombinant rTrxR1, NADPH fluorescence consumption, selenite substrate; also: potency is read from the fitted curve at half-maximal effect; nearly all actives have a fitted effect of over 65% in size
#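 Rat TrxR1 (90 nM in the dispensed reagent) was pre-reduced with 400 uM NADPH for 5 min at room temperature, then incubated with compound for 15 min. After 400 uM selenite was added, NADPH fluorescence (Ex 340/Em 450 nm) was followed for 8 min.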
# TrxR1 substrate = rat thioredoxin reductase 1 substrate activity; purified TrxR1 substrate turnover, NADPH consumption readout; 390,000 tested, 0.01% active; Potency, µM (titrated, usually from 114 µM), without a hit: at the highest dose activity change, negative = substrate turnover; also: potency is read from the fitted curve at half-maximal effect; nearly all actives have a fitted effect of over 50% in size
#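 Rat TrxR1, dispensed at 90 nM, was prereduced with 400 uM NADPH (final) for 5 min at ~22 deg C, then incubated with compound 15 min before 400 uM selenite. A first-read NADPH fluorescence drop versus no-compound background flagged substrates.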
# FBPA coupling cs = inhibits coupling enzyme system, counter-screen for aldolase hits. coupling enzyme system counterscreen, AmpLite Red fluorescence. activity change, negative = inhibition, % at 58.2 µM, hits read low. 290,000 tested, 0.67% active; in the data active = activity change below about -30%
#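 Counterscreen lacking aldolase: glyceraldehyde-3-phosphate coupling-enzyme reagent preincubated 10 min at RT with compound (at 57.5 uM final), then substrate/coupling system with AmpLite Red added; fluorescence read at 525/598 nm after 20 min RT.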
# GALK inhibitor = blocks human galactokinase activity. Purified GALK, Kinase-Glo residual ATP luminescence. P51570. Potency, µM (titrated, usually from 57.5 µM), inactives show at the highest dose activity change, negative = inhibition, hits mostly inhibitors. 270,000 tested, 0.007% active; also: potency is read from the fitted curve at half-maximal effect
# Target sequence (P51570 whole entry, looked up): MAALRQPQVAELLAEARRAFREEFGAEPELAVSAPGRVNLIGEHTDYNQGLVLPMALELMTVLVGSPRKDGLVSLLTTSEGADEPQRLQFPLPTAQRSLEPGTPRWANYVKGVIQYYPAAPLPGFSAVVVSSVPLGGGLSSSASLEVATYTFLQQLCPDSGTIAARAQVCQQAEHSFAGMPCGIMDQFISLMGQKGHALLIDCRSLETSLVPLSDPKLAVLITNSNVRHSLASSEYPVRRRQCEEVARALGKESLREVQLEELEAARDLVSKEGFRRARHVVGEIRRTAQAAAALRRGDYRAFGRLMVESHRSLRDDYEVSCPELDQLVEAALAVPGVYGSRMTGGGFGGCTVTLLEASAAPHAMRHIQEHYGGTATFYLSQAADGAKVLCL
#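 Luminescence from leftover ATP (Ultra-Glo luciferase/luciferin) served as read-out after a 1 h room-temperature reaction of 5 nM GALK with 35 uM ATP and 100 uM galactose.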
# VP16 counter = counter-screen for ROR gamma inhibitors: Gal4-VP16 reporter | Drosophila S2 Gal4-VP16 UAS-luciferase, luminescence, 20 h | 310,000 tested, 3.5% active | Potency, µM (titrated, usually from 53.6 µM), without a hit: at the top dose activity, negative = inhibition, actives largely listed as inhibitors;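 also: Gal4-VP16 expression switched on by copper sulfate through the metallothionein promoter; potency is read from the fitted curve at half-maximal effect; nearly all actives have a fitted effect of over 50% in size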
# * marks the source's active call; other numbers are inactive results; ? = inconclusive; / = no result shown; ! = a repeat was not active; [ ] = remark or other dose. An excerpt weighted towards active compounds, which were near 5.9% of everything screened. Unless noted, calls follow the shape of the dose curve; as a rule, active = well fitted curve in the direction sought with a large enough effect; inconclusive = small, poorly fitted or top-dose-only effect, or another doubt; inactive = no such curve, though single readings can be large; an effect the other way counts as inactive or inconclusive. % is scaled to controls: 0 for no effect and ±100 for the full control effect.
SMILES,RORg inh,rTrxR1 inhibitor,TrxR1 substrate,FBPA coupling cs,GALK inhibitor,VP16 counter
c1ccc(-c2ccccc2)cc1,4%,/,/,/,/,0%
COc1cc(/C=C/[N+](=O)[O-])ccc1OC(=O)c1cccnc1,6.3µM*,?,3%,0,-2%,3.5µM*
CN(C)c1ccc(C=C2C(=O)NC(=S)NC2=O)cc1,/,4µM*,-10%,/,/,/
C=CCN1C(=O)/C(=C\c2ccc(N3CCOCC3)o2)C(=O)NC1=S,7%,-27%,-18%,-3,-1%,19%
COc1ccc(C(=O)Nc2ccc(-c3nc4ccccc4s3)cc2C)cc1Cl,/,23%,31%,/,/,/
CC1O[C@@H](O[C@@H]2C(O)C[C@H](O[C@@H]3C(O)C[C@@H](OC4CC[C@@]5(C)C6CC[C@]7(C)C(C8=CC(=O)OC8)CC[C@@]7(O)C6CC[C@@H]5C4)OC3C)OC2C)CC(O)[C@H]1O (some centres not stated),3.2µM*,/,/,1,/,3%
O=c1c2ccccc2nc(-c2ccccc2)n1-n1cccc1,-26%,11%,-2%,4,2%,0%
COc1cc(C=C2C(=O)NC(=O)NC2=O)ccc1OS(=O)(=O)c1ccccc1[N+](=O)[O-],4%,6.3µM*,5%,-3,-4%,-12%
CC(C)Oc1cc(-n2nc(C(C)(C)C)oc2=O)c(Cl)cc1Cl,35%,/,/,1,/,?
O=[N+]([O-])c1ccccc1CN1CC=C(c2ccc(F)cc2)CC1,?,13%,-3%,-1,2%,3%
CC(C)C(=O)NC(Oc1ccccc1Cl)C(Cl)(Cl)Cl (configuration not stated),8%,8.9µM*,-1%[57.1 µM],-1,0%,-1%
C[C@]12CC[C@H](OS(=O)(=O)O)CC1=CCC1C2CC[C@]2(C)C(=O)CC[C@@H]12 (some centres not stated),0%,?,/,/,/,-3%
Cc1ccccc1-n1c(O)c(/C=N/NC(=O)c2ccccc2O)c(=O)[nH]c1=S,?,-12%,-4%,9,0%,-1%
Cc1cccc(-n2c(=S)[nH]c3ccccc3c2=O)n1,13µM*,-3%[57.1 µM],-7%,1,0%,?
[CH3][Hg][Cl],0.89µM*,/,/,/,/,0.71µM*
COC(=O)/C(C)=C\CC12OC(C)(C)C3CC(C=C4C(=O)c5c(OC)c6c(c(CC=C(C)C)c5OC431)OC(C)(CCC=C(C)C)C=C6)C2=O (configuration not stated),?,/,/,-2,/,-1%
O=C(Oc1ccccc1)N1CCC[C@@]2(CCN(C(c3ccccc3)c3ccccc3)C2)C1,10%,/,/,-34*,/,19%
Cc1ccc(NC(=O)N2CC2)cc1NC(=O)N1CC1,/,-4%[57.1 µM],8%[57.1 µM],/,/,/
NC(Cc1ccc(N(CCCl)CCCl)cc1)C(=O)O (configuration not stated),1%,40µM*,3%[57.1 µM],-1,/,6%
CCNCCNc1ccc([N+](=O)[O-])c2cccnc12,2.8µM*,4%,-6%,-1,1%,20µM*
CN(C)c1ccc(/C=C/C=C2/C(=O)NC(=O)N(c3ccccc3)C2=O)cc1,?,15%[57.1 µM],-9%,-8,17%,-4%
CC(C)c1ccc(N2C(=O)NC(=O)/C(=C/c3cnc(-c4ccccc4)nc3)C2=O)cc1,10%,4µM*,0%,12,-1%,2%
Cc1nc2ccccc2c(=O)n1-c1ccc(F)cc1F,-2%,17%[57.1 µM],6%[57.1 µM],3,/,2%
O=C1NC(=O)C(=Cc2c(Cl)cccc2Cl)C(=O)N1,/,13µM*,-3%,/,/,/
CCCCCCCSc1cc(OC)c(CCN(C)C)cc1OC,?,-15%,-8%,2,-1%,?
CC1Oc2cc3c(-c4c(O)cc(O)c5c(O)c6c(cc45)OC(C)C(C)C6=O)c(O)cc(O)c3c(O)c2C(=O)C1C (configuration not stated),4µM*,-20%,-15%,-18,-13%,?
CCCCC/C=C\C/C=C\C/C=C\C/C=C\CCCC(=O)NCCc1ccc(O)c(O)c1,11µM*!,/,/,-24,/,-28%

# High-throughput results from PubChem BioAssay.
